Compound activity (PubChem BioAssay)
Only some compounds are listed: those with a hit (about 10% of all), similar ones and a draw of the others.
KB-V1 MDR tox: kills drug-selected multidrug resistant KB-V1 cells; KB-V1 MDR cells viability, CellTiter-Glo, 72 h; Potency, µM (highest dose often 46.1 µM), usual class: cytotoxic; 400,000 tested, 3.4% active; AID 1347076; also: nearly all actives have a fitted effect of over 60% in size
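KB-V1 cells (P-gp-expressing MDR subline of KB-3-1) in phenol-red-free DMEM with 10% FBS were exposed to library compounds over a concentration series for 72 h at 37 degrees C. Viability read by CellTiter-Glo luminescence; concentration-effect curves fitted after normalization.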
SW480 rereplic: induces DNA re-replication in SW480 colon adenocarcinoma cells; SW480 DNA re-replication, Hoechst DNA content imaging, 48 h; Potency, µM (series often up to 46.1 µM), most hits filed as activators; 340,000 tested, 1.8% active; also: nearly all actives have a fitted effect of over 55% in size
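SW480 cells exposed to compounds for 48 hr at 37 C, 5% CO2, then Hoechst-stained 40 min. Nuclear DNA content imaged by fluorescence scanning (405 nm excitation, 500-530 nm emission); re-replication scored as increased high-intensity nuclei.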
KB-3-1 tox: kills parental KB-3-1 adenocarcinoma cells | KB-3-1 viability, CellTiter-Glo ATP luminescence, 72 h | Potency, µM (titrated, usually from 46.1 µM), actives largely listed as cytotoxic | 400,000 tested, 1.4% active; also: nearly all actives have a fitted effect of over 60% in size
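Cytotoxicity measured as CellTiter-Glo luminescence after 72 h at 37 C. Compound titrations were pinned onto drug-naive KB-3-1 parental adenocarcinoma cells grown in DMEM with 10% FBS, and normalized data fitted to concentration-response curves.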
RORg inh: blocks mouse ROR gamma transcriptional activity | Potency, µM (highest dose often 53.6 µM), actives largely listed as inhibitors | 310,000 tested, 5.4% active | P51450 | Drosophila S2 Gal4-RORgamma UAS-luciferase reporter, 20 h; also: nearly all actives have a fitted effect of over 60% in size
Target sequence (P51450 whole entry, looked up, the tested form may be a part): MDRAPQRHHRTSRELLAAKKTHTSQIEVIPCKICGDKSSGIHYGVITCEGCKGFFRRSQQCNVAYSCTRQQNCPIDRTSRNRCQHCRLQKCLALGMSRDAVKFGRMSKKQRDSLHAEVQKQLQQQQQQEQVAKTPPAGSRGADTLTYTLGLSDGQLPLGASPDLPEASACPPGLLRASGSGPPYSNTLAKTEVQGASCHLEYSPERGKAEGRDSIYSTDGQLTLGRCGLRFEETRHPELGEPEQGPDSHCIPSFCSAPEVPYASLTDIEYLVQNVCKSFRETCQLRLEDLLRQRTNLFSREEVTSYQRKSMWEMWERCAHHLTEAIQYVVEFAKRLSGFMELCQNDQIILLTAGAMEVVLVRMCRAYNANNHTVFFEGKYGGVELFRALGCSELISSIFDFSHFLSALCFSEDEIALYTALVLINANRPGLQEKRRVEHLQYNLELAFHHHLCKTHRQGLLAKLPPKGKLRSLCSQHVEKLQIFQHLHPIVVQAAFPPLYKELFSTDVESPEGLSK
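ROR gamma transcriptional activity was tracked as Gal4-UAS luciferase output in stably transfected Drosophila Schneider cells, with compound added 1 hr before 700 uM copper sulfate induction and a 20 hr ambient-temperature incubation.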
MCF10A rereplic: DNA re-replication induction in MCF 10a cells. 350,000 tested, 2.9% active. Potency, µM (doses to about 46.1 µM), hits mostly activators. MCF 10A DNA re-replication, Hoechst nuclear intensity, 48 h; also: nearly all actives have a fitted effect of over 50% in size
Gal4-VP16 FLuc: inhibits Gal4-VP16 luciferase reporter, ROR gamma counter-screen; 310,000 tested, 3.5% active; Potency, µM (titrated, usually from 53.6 µM), most hits filed as inhibitors; Drosophila S2 Gal4-VP16 UAS-luciferase, luminescence, 20 h;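 also: Gal4-VP16 expression switched on by copper sulfate through the metallothionein promoter; nearly all actives have a fitted effect of over 50% in size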
Each line names hits and unclear results; the compound was inactive in the other large screens. Calls follow the shape of the dose curve; as a rule, active = well fitted curve in the direction sought with a large enough effect; inconclusive = small, poorly fitted or top-dose-only effect, or another doubt; inactive = no such curve, though single readings can be large; an effect the other way counts as inactive or inconclusive.

O=C1c2ccccc2C(=O)N1SC1CCCCC1	SW480 rereplic inconclusive, RORg inh inconclusive, MCF10A rereplic inconclusive, Gal4-VP16 FLuc inconclusive
O=C(Oc1cccc2cccnc12)c1ccccc1	SW480 rereplic inconclusive, RORg inh 1.4µM, MCF10A rereplic inconclusive, Gal4-VP16 FLuc inconclusive (no result: KB-V1 MDR tox, KB-3-1 tox)
CC(C)N(CC[C@@](C(N)=O)(c1ccccc1)c1ccccn1)C(C)C	none (no result: KB-V1 MDR tox, KB-3-1 tox)
CCOC(=O)[C@]12Cc3c(cc(OC)c(OC)c3OC)[C@H]1N(C1CCCCC1)C(=O)c1ccccc12	KB-V1 MDR tox inconclusive, KB-3-1 tox 3.26µM (no result: SW480 rereplic, RORg inh, MCF10A rereplic, Gal4-VP16 FLuc)
CCCCCSc1cc(OC)c(CCN)cc1OC	KB-V1 MDR tox inconclusive, SW480 rereplic 16µM, KB-3-1 tox 21µM, RORg inh 7.1µM, MCF10A rereplic inconclusive, Gal4-VP16 FLuc inconclusive
COC(=O)[C@H]1[C@H](c2ccccc2)C(=O)[C@@]2(O)c3ccccc3O[C@@]12c1ccccc1	none (no result: KB-V1 MDR tox, SW480 rereplic, KB-3-1 tox, MCF10A rereplic)
CNC(=O)Oc1cccc2ccccc12	none
CSCCC(c1nnnn1C1CCCCC1)N1CCC(n2c(=O)[nH]c3ccccc32)CC1 (stereo not drawn)	none (no result: SW480 rereplic, RORg inh, MCF10A rereplic, Gal4-VP16 FLuc)
Nc1c(C(=O)NCC2CCCO2)c2nc3ccccc3nc2n1Cc1ccco1 (stereo not drawn)	SW480 rereplic 13µM, MCF10A rereplic 2.6µM, Gal4-VP16 FLuc inconclusive
O=C(Cl)C(Cl)(Cl)Cl	none (no result: KB-V1 MDR tox, SW480 rereplic, KB-3-1 tox, MCF10A rereplic)
CNCC[C@H](Oc1cccc2ccccc12)c1cccs1	KB-V1 MDR tox inconclusive, SW480 rereplic 13µM, KB-3-1 tox inconclusive
CC(=O)OC1CCC23C(=O)OC45CCC(C6=CC(=O)OC6)C4(C)CCC2C5CCC3(O)C1 (stereo not drawn)	none (no result: KB-V1 MDR tox, SW480 rereplic, KB-3-1 tox, MCF10A rereplic)
ClCCN(CCCl)c1ccc(C=Nc2ccc(/C=C/c3ccncc3)cc2)cc1	none (no result: SW480 rereplic, RORg inh, MCF10A rereplic, Gal4-VP16 FLuc)
COC(=O)C1=C(c2ccc(-c3ccccc3)c(F)c2)C[C@@H]2CC[C@H]1N2C(=O)N1CCCC1	KB-V1 MDR tox inconclusive, KB-3-1 tox 18µM (no result: RORg inh, Gal4-VP16 FLuc)
COC(=O)C1=C(c2cc3ccccc3s2)C[C@@H]2CC[C@H]1N2C(=O)NC1CCCCC1	KB-V1 MDR tox inconclusive, SW480 rereplic inconclusive, KB-3-1 tox inconclusive, MCF10A rereplic 21µM (no result: RORg inh, Gal4-VP16 FLuc)
C#CCN[C@H](C)Cc1ccccc1	SW480 rereplic 3.2µM, MCF10A rereplic inconclusive (no result: RORg inh, Gal4-VP16 FLuc)
Cc1cc(C)nc(N/N=C/C2=C(O)CC(c3ccccc3)CC2=O)n1 (stereo not drawn)	RORg inh inconclusive (no result: KB-V1 MDR tox, SW480 rereplic, KB-3-1 tox, MCF10A rereplic)
CN1C[C@H](CO)C=C2c3cccc4[nH]cc(c34)C[C@@H]21	none (no result: KB-V1 MDR tox, SW480 rereplic, KB-3-1 tox, MCF10A rereplic)
Nc1c(C(=O)NC2CCCC2)c2nc3ccccc3nc2n1CC1CCCO1 (stereo not drawn)	SW480 rereplic 15µM, MCF10A rereplic 7.3µM
COC(=O)CN1CN(c2ccccc2)C2(CCN(Cc3ccc4ccccc4c3)CC2)C1=O	none (no result: KB-V1 MDR tox, SW480 rereplic, KB-3-1 tox, MCF10A rereplic)
CCOC(=O)[C@]12Cc3cc(Cl)ccc3[C@H]1N(C1CCCCC1)C(=O)c1cc(OC)ccc12	KB-V1 MDR tox 5.8µM, KB-3-1 tox 1.03µM (no result: SW480 rereplic, RORg inh, MCF10A rereplic, Gal4-VP16 FLuc)
O=c1[nH]c2ccccc2n1C1CCN(C(CCc2ccccc2)c2nnnn2Cc2ccccc2)CC1 (stereo not drawn)	KB-V1 MDR tox 6.51µM, KB-3-1 tox inconclusive (no result: SW480 rereplic, RORg inh, MCF10A rereplic, Gal4-VP16 FLuc)
CCCC(=O)NC1=C(N2CC2)C(=O)C(NC(=O)CCC)=C(N2CC2)C1=O	SW480 rereplic 2.3µM, MCF10A rereplic inconclusive (no result: RORg inh, Gal4-VP16 FLuc)
CCCCOCCOP(=O)(OCCOCCCC)OCCOCCCC	none (no result: KB-V1 MDR tox, SW480 rereplic, KB-3-1 tox, MCF10A rereplic)
Cn1c(=O)n(C)c2cc(CNCCc3ccc(F)cc3)ccc21	none (no result: SW480 rereplic, RORg inh, MCF10A rereplic, Gal4-VP16 FLuc)
CC(C)NS(=O)(=O)c1ccc(OCC(=O)N2CCN(Cc3ccc4c(c3)OCO4)CC2)c(Cl)c1	Gal4-VP16 FLuc inconclusive
CC(C)(c1ccc(OCC2CO2)cc1)c1ccc(OCC2CO2)cc1 (stereo not drawn)	none (no result: KB-V1 MDR tox, SW480 rereplic, KB-3-1 tox, MCF10A rereplic)
Cc1ccc(-n2sc3ccccc3c2=O)cc1	KB-V1 MDR tox inconclusive, SW480 rereplic inconclusive, KB-3-1 tox inconclusive, RORg inh 5µM, MCF10A rereplic inconclusive, Gal4-VP16 FLuc 1.6µM
